ChEMBL document CHEMBL4513141, “CO-ADD screening of NIH (USA) - Clinical Collection” (2021)
Measured potencies and affinities stand elsewhere.

Legend:
Staphylococcus aureus = settings: Concentration 20 uM; ASSAY_TEST Inhibition of Bacterial Growth; detection method Absorption (OD600); MEDIA CAMHB; plate type 384well; NBS; CORNING #3640; time 18 hr
Escherichia coli = settings: Concentration 20 uM; ASSAY_TEST Inhibition of Bacterial Growth; detection method Absorption (OD600); MEDIA CAMHB; plate type 384well; NBS; CORNING #3640; time 18 hr

Compound	Inhibition (Staphylococcus aureus)	Inhibition (Escherichia coli)
C[N+]1(C)CCN(c2ccccc2)CC1.[I-] [DIMETHYLPHENYLPIPERAZINIUM IODIDE]	11.69%	3.59%
C[C@]12CC[C@H]3[C@@H](CCC4=CC(=O)CC[C@@]43C)[C@@H]1CC[C@@H]2O [TESTOSTERONE]	-3.69%	-8.96%
CN1CC[C@@]23CCCC[C@@H]2[C@@H]1Cc1ccc(O)cc13.O=C(O)C(O)C(O)C(=O)O	4.84%	6.67%
COc1ccc(CCN)cc1OC	8.89%	-3.33%
COc1cc2c(cc1OC)[C@@]13CCN4CC5=CCO[C@H]6CC(=O)N2[C@H]1[C@H]6[C@H]5C[C@H]43 [BRUCINE]	7.1%	-1.43%
NC1=NC(=O)C(c2ccccc2)O1 (stereo unspecified) [PEMOLINE]	13.44%	0.76%
c1ccc2c3c([nH]c2c1)CNCC3 [TRYPTOLINE]	7.42%	3.55%
CN1CCN(C(=O)O[C@H]2c3nccnc3C(=O)N2c2ccc(Cl)cn2)CC1 [ESZOPICLONE]	-7.93%	-0.26%
c1cncc([C@@H]2CCCN2)c1 [NORNICOTINE]	12.8%	-3.23%
CC(NC(C)(C)C)C(=O)c1cccc(Cl)c1.Cl (stereo unspecified) [BUPROPION HYDROCHLORIDE]	-23.91%	5.32%
C[N+]1(CCC(C(N)=O)(c2ccccc2)c2ccccc2)CCCCC1.[Br-] [FENPIVERINIUM BROMIDE]	4.81%	-0.64%
CN1C(=O)CN=C(c2ccccc2)c2cc(Cl)ccc21 [DIAZEPAM]	9.71%	3.05%
CNC(=O)Oc1ccc2c(c1)[C@]1(C)CCN(C)C1N2C.CNC(=O)Oc1ccc2c(c1)[C@]1(C)CCN(C)C1N2C.O=S(=O)(O)O (stereo partly specified)	12.91%	-3.79%
CC(C)CC(N(C)C)C1(c2ccc(Cl)cc2)CCC1 (stereo unspecified) [SIBUTRAMINE]	0.87%	6.8%
NC(=O)C[S+]([O-])C(c1ccccc1)c1ccccc1 (stereo unspecified) [MODAFINIL]	3.29%	4.2%
Fc1ccc([C@@H]2CCNC[C@H]2COc2ccc3c(c2)OCO3)cc1.O=C(O)/C=C\C(=O)O	0.49%	6.75%
Cl.O=C1CC2(CCCC2)CC(=O)N1CCCCN1CCN(c2ncccn2)CC1 [BUSPIRONE HYDROCHLORIDE]	17.44%	4.5%
CN1C(=O)COc2c(C(=O)NC3CN4CCC3CC4)cc(Cl)cc21.Cl (stereo unspecified)	14.32%	3.95%
COc1ccc2[nH]cc(C3=CCNCC3)c2c1.COc1ccc2[nH]cc(C3=CCNCC3)c2c1.O=C(O)CCC(=O)O	16.86%	5.51%
CN1CCN(C2=Nc3cc(Cl)ccc3Nc3ccccc32)CC1 [CLOZAPINE]	-2.25%	-7.08%
COC(=O)C[C@](O)(CCCC(C)(C)O)C(=O)O[C@@H]1C(OC)=C[C@]23CCCN2CCc2cc4c(cc2[C@H]13)OCO4 [OMACETAXINE MEPESUCCINATE]	10.39%	7.87%
COc1ccc2[nH]cc(CCN)c2c1 [5-METHOXYTRYPTAMINE]	3.43%	-0.18%
CC(C(=O)O)c1ccc(-c2ccccc2)c(F)c1 (stereo unspecified) [FLURBIPROFEN]	10.54%	-5.67%
CN/C(=N\CCSCc1nc[nH]c1C)NC#N [CIMETIDINE]	12.6%	-4.2%
CNCCC(Oc1ccc(C(F)(F)F)cc1)c1ccccc1.Cl (stereo unspecified) [FLUOXETINE HYDROCHLORIDE]	15.46%	2.53%
C[C@H](CCC(=O)O)[C@H]1CC[C@H]2[C@@H]3C(=O)C[C@@H]4CC(=O)CC[C@]4(C)[C@H]3CC(=O)[C@]12C [DEHYDROCHOLIC ACID]	8.43%	9.29%
CNS(=O)(=O)Cc1ccc2[nH]cc(CCN(C)C)c2c1.O=C(O)CCC(=O)O [SUMATRIPTAN SUCCINATE]	12.49%	0.9%
CN(C)CCOc1ccc(/C(=C(/CCCl)c2ccccc2)c2ccccc2)cc1.O=C(O)CC(O)(CC(=O)O)C(=O)O [TOREMIFENE CITRATE]	24.11%	-1.37%
